# Positions count from the first letter of the chain named.
# Legend:
# Test in all cases: PBM; 200 nM protein, PBS
# Settings in all cases: dsDNA, one strand shown
# CRX [1] = molecular target: CRX (Homo sapiens, UniProt O43186 26-111)
# SIX6 [2] = molecular target: T1, SIX6 (Homo sapiens, UniProt O95475 114-200, L167I)
# T1 sequence: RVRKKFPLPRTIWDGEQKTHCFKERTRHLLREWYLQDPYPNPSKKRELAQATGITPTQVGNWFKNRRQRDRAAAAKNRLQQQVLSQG
# SIX6 [3] = molecular target: T2, SIX6 (Homo sapiens, UniProt O95475 114-200, L143V)
# T2 sequence: T1 sequence with L30V, I54L
# SIX6 [4] = molecular target: T3, SIX6 (Homo sapiens, UniProt O95475 114-200, H141N)
# T3 sequence: T1 sequence with H28N, I54L
# SIX6 [5] = molecular target: T4, SIX6 (Homo sapiens, UniProt O95475 114-200, T165P)
# T4 sequence: T1 sequence with T52P, I54L
# SIX6 [6] = molecular target: T5, SIX6 (Homo sapiens, UniProt O95475 114-200, L167M)
# T5 sequence: T1 sequence with I54M
# SIX6 [7] = molecular target: T6, SIX6 (Homo sapiens, UniProt O95475 114-200, L143M)
# T6 sequence: T1 sequence with L30M, I54L
# SIX6 [8] = molecular target: T7, SIX6 (Homo sapiens, UniProt O95475 114-200, L143I)
# T7 sequence: T1 sequence with L30I, I54L
# SIX6 [9] = molecular target: T8, SIX6 (Homo sapiens, UniProt O95475 114-200, T165G)
# T8 sequence: T1 sequence with T52G, I54L
# SIX6 [10] = molecular target: T9, SIX6 (Homo sapiens, UniProt O95475 114-200, T139Q)
# T9 sequence: T1 sequence with T26Q, I54L
# CRX [11] = molecular target: CRX (Homo sapiens, UniProt O43186 26-111, E42D)
# CRX (Homo sapiens, UniProt O43186 26-111, E42D), sequence (O43186 26-111 E42D): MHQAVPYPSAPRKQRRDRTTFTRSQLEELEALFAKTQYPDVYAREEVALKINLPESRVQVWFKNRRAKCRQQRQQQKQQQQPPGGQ
# SIX6 [12] = molecular target: T10, SIX6 (Homo sapiens, UniProt O95475 114-200, T165A)
# T10 sequence: T1 sequence with T52A, I54L
# SIX6 [13] = molecular target: T11, SIX6 (Homo sapiens, UniProt O95475 114-200, L167V)
# T11 sequence: T1 sequence with I54V
# SIX6 [14] = molecular target: T12, SIX6 (Homo sapiens, UniProt O95475 114-200)
# T12 sequence: T1 sequence with I54L
# SIX6 [15] = molecular target: T13, SIX6 (Homo sapiens, UniProt O95475 114-200, T165I)
# T13 sequence: T1 sequence with T52I, I54L
# CRX [16] = molecular target: CRX (Homo sapiens, UniProt O43186 26-111, R41L)
# CRX (Homo sapiens, UniProt O43186 26-111, R41L), sequence (O43186 26-111 R41L): as the sequence (O43186 26-111 E42D) above, with R16L, D17E counted along it
# HOXB9 [17] = molecular target: HOXB9 (Homo sapiens, UniProt P17482 171-250, T197M)
# HOXB9 (Homo sapiens, UniProt P17482 171-250, T197M), sequence (P17482 171-250 T197M): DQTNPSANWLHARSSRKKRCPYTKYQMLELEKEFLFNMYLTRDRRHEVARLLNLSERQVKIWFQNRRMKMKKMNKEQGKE
# HOXA4 [18] = molecular target: HOXA4 (Homo sapiens, UniProt Q00056 201-287, W262R)
# HOXA4 (Homo sapiens, UniProt Q00056 201-287, W262R), sequence (Q00056 201-287 W262R): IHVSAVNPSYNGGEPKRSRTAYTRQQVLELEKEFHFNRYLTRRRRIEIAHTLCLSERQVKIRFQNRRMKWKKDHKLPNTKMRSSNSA
# HOXA4 [19] = molecular target: HOXA4 (Homo sapiens, UniProt Q00056 201-287, R217L)
# HOXA4 (Homo sapiens, UniProt Q00056 201-287, R217L), sequence (Q00056 201-287 R217L): as the sequence (Q00056 201-287 W262R) above, with R17L, R62W counted along it
# HOXB9 [20] = molecular target: HOXB9 (Homo sapiens, UniProt P17482 171-250)
# HOXB9 (Homo sapiens, UniProt P17482 171-250), sequence (P17482 171-250): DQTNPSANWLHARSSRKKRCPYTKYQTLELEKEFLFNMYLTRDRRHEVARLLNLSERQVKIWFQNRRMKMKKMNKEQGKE
# HOXA4 [21] = molecular target: HOXA4 (Homo sapiens, UniProt Q00056 201-287)
# HOXA4 (Homo sapiens, UniProt Q00056 201-287), sequence (Q00056 201-287): as the sequence (Q00056 201-287 W262R) above, with R62W counted along it
# HOXB9 [22] = molecular target: HOXB9 (Homo sapiens, UniProt P17482 171-250, R186Q)
# HOXB9 (Homo sapiens, UniProt P17482 171-250, R186Q), sequence (P17482 171-250 R186Q): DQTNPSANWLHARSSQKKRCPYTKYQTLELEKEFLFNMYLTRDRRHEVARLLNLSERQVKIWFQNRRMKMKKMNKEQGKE
# HOXA4 [23] = molecular target: HOXA4 (Homo sapiens, UniProt Q00056 201-287, W262F)
# HOXA4 (Homo sapiens, UniProt Q00056 201-287, W262F), sequence (Q00056 201-287 W262F): as the sequence (Q00056 201-287 W262R) above, with R62F counted along it
# CRX (Homo sapiens, UniProt O43186 26-111), sequence (O43186 26-111): as the sequence (O43186 26-111 E42D) above, with D17E counted along it
sequence,measurement,setting,value
CCGTCGCC,binding signal,CRX [1],"8.18 upbm affinity estimate (log intensity, higher = more binding, comparable within an allelic series)"
same,binding signal,SIX6 [2],"8.85 upbm affinity estimate (log intensity, higher = more binding, comparable within an allelic series)"
same,binding signal,SIX6 [3],"8.91 upbm affinity estimate (log intensity, higher = more binding, comparable within an allelic series)"
same,binding signal,SIX6 [4],"8.81 upbm affinity estimate (log intensity, higher = more binding, comparable within an allelic series)"
same,binding signal,SIX6 [5],"9.06 upbm affinity estimate (log intensity, higher = more binding, comparable within an allelic series)"
same,binding signal,SIX6 [6],"8.97 upbm affinity estimate (log intensity, higher = more binding, comparable within an allelic series)"
same,binding signal,SIX6 [7],"8.82 upbm affinity estimate (log intensity, higher = more binding, comparable within an allelic series)"
same,binding signal,SIX6 [8],"8.94 upbm affinity estimate (log intensity, higher = more binding, comparable within an allelic series)"
same,binding signal,SIX6 [9],"8.89 upbm affinity estimate (log intensity, higher = more binding, comparable within an allelic series)"
same,binding signal,SIX6 [10],"9.02 upbm affinity estimate (log intensity, higher = more binding, comparable within an allelic series)"
same,binding signal,CRX [11],"8.26 upbm affinity estimate (log intensity, higher = more binding, comparable within an allelic series)"
same,binding signal,SIX6 [12],"8.74 upbm affinity estimate (log intensity, higher = more binding, comparable within an allelic series)"
same,binding signal,SIX6 [13],"8.83 upbm affinity estimate (log intensity, higher = more binding, comparable within an allelic series)"
same,binding signal,SIX6 [14],"8.87 upbm affinity estimate (log intensity, higher = more binding, comparable within an allelic series)"
same,binding signal,SIX6 [15],"8.79 upbm affinity estimate (log intensity, higher = more binding, comparable within an allelic series)"
same,binding signal,CRX [16],"8.24 upbm affinity estimate (log intensity, higher = more binding, comparable within an allelic series)"
CACGCCCC,binding signal,CRX [1],"8.24 upbm affinity estimate (log intensity, higher = more binding, comparable within an allelic series)"
same,binding signal,HOXB9 [17],"8.49 upbm affinity estimate (log intensity, higher = more binding, comparable within an allelic series)"
same,binding signal,SIX6 [2],"9.05 upbm affinity estimate (log intensity, higher = more binding, comparable within an allelic series)"
same,binding signal,HOXA4 [18],"9.84 upbm affinity estimate (log intensity, higher = more binding, comparable within an allelic series)"
same,binding signal,SIX6 [3],"8.92 upbm affinity estimate (log intensity, higher = more binding, comparable within an allelic series)"
same,binding signal,SIX6 [4],"9.05 upbm affinity estimate (log intensity, higher = more binding, comparable within an allelic series)"
same,binding signal,SIX6 [5],"8.95 upbm affinity estimate (log intensity, higher = more binding, comparable within an allelic series)"
same,binding signal,SIX6 [6],"8.99 upbm affinity estimate (log intensity, higher = more binding, comparable within an allelic series)"
same,binding signal,SIX6 [7],"9.02 upbm affinity estimate (log intensity, higher = more binding, comparable within an allelic series)"
same,binding signal,SIX6 [8],"8.94 upbm affinity estimate (log intensity, higher = more binding, comparable within an allelic series)"
same,binding signal,SIX6 [9],"9.18 upbm affinity estimate (log intensity, higher = more binding, comparable within an allelic series)"
same,binding signal,HOXA4 [19],"9.86 upbm affinity estimate (log intensity, higher = more binding, comparable within an allelic series)"
same,binding signal,HOXB9 [20],"8.48 upbm affinity estimate (log intensity, higher = more binding, comparable within an allelic series)"
same,binding signal,SIX6 [10],"9.14 upbm affinity estimate (log intensity, higher = more binding, comparable within an allelic series)"
same,binding signal,CRX [11],"8.24 upbm affinity estimate (log intensity, higher = more binding, comparable within an allelic series)"
same,binding signal,SIX6 [12],"9.17 upbm affinity estimate (log intensity, higher = more binding, comparable within an allelic series)"
same,binding signal,HOXA4 [21],"9.74 upbm affinity estimate (log intensity, higher = more binding, comparable within an allelic series)"
same,binding signal,SIX6 [13],"8.99 upbm affinity estimate (log intensity, higher = more binding, comparable within an allelic series)"
same,binding signal,SIX6 [14],"9.08 upbm affinity estimate (log intensity, higher = more binding, comparable within an allelic series)"
same,binding signal,SIX6 [15],"9.05 upbm affinity estimate (log intensity, higher = more binding, comparable within an allelic series)"
same,binding signal,HOXB9 [22],"8.47 upbm affinity estimate (log intensity, higher = more binding, comparable within an allelic series)"
same,binding signal,CRX [16],"8.33 upbm affinity estimate (log intensity, higher = more binding, comparable within an allelic series)"
same,binding signal,HOXA4 [23],"9.99 upbm affinity estimate (log intensity, higher = more binding, comparable within an allelic series)"

# Source: publication PMC11006913
